From PubChem
EP2 modulator: EP2 receptor modulators, cAMP readout, primary screen, cell-based, HTRF cAMP, PGE2 stimulation | EP2-expressing cells, cAMP HTRF FRET, PGE2 co-stimulation | induction, % at 25 µM | 0.83% of 260,000 active;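 active means compounds whose cAMP rise, as percent of the full-agonist control response, exceeds 60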;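 further: rat C6 glioma line stably carrying human EP2 under a CMV promoter; the protocol text gives 20 µM as final concentration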
Target sequence (P43116 whole entry, looked up): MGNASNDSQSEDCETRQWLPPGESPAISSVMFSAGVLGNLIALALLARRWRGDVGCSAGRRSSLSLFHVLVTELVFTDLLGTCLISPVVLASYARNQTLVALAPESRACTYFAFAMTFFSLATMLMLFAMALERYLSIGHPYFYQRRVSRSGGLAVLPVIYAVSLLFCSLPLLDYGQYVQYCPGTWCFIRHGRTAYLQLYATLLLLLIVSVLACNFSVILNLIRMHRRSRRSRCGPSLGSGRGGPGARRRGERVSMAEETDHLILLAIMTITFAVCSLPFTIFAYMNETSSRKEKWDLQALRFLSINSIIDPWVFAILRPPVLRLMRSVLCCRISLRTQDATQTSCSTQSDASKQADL
CHT block: inhibitors of human choline transporter CHT | High affinity choline transporter 1 (Homo sapiens), Q9GZV3 | CHT-expressing cells, membrane potential dye, choline response; active compounds read low | B-score at 10 µM | 0.86% of 310,000 active | AID 488975, 2010;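 active means B-score over 3 SD under the library average, and starting fluorescence ratio not unusually high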;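 further: choline stimulus applied at its EC90 after an EC20 pre-addition; B-score computed on integrated fluorescence ratio after choline addition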
EP2 antag: human EP2 receptor antagonists, primary screen, TR-FRET cAMP, C6 glioma cells. Prostaglandin E2 receptor EP2 subtype (Homo sapiens), P43116. C6 glioma cells expressing human EP2; cells stimulated with saturating PGE2. inhibition, % at 25 µM. 0.52% of 260,000 active. AID 1422, 2008;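 active means percent inhibition above 40 after rounding to a whole number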;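 further: rat C6 glioma host cells with rolipram phosphodiesterase inhibitor present; the protocol text gives 20 µM as final concentration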
CHT allo act: CHT positive allosteric modulators, primary screen, cell-based, membrane potential dye, choline EC20; 0.49% of 310,000 active; B-score at 10 µM; CHT-expressing cells; active compounds read high; LV-AA mutant CHT in HEK293 cells; AID 488977, 2010; High affinity choline transporter 1 (Homo sapiens), Q9GZV3;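 active means initial fluorescence not abnormally high and integrated response B-score, plate-corrected, over 3 SD above library mean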
Hits are given with their value; 0 = inactive; - = no result given; ! = repeats disagree. Compounds with a hit are over-represented: about 2% of the library has one in this group of screens.

SMILES	EP2 modulator	CHT block	EP2 antag	CHT allo act
C[C@@H]1C(NC(=O)c2ccccc2)CC2CC1C2(C)C (stereo partly specified)	-	-4.98	-	0
CCc1nn(CC(=O)NCC2CC2)c(=O)c2cc3ccsc3n12	0	-	-	-
O=c1oc2ccc(Br)cc2cc1-c1nnc(-c2cccs2)o1	0	-	0	-
CSc1ccc(COC(=O)c2cc([N+](=O)[O-])ccc2N2CCOCC2)cc1	-	0	-	6.3
CCOc1ccccc1NC(=O)CSc1nc(Cc2ccccc2)nc2ccccc12	78.5	-	0	-
Cc1cn([C@@H](CCCCNC(=O)OC(C)(C)C)C(=O)NCCCCCCCCCCC(=O)N2CCN(C(=O)OC(C)(C)C)CC2)nn1	-	-5.81	-	0
CC(C)(C)c1ccc(-c2nnc(NC(=O)C3CCC3)s2)cc1	0	-	0	-
CCn1cc(C(=O)O)c(=O)c2cc(F)c(N3CCN(C)CC3)cc21	0	0	0	6.39
CCOc1cc(/C=N\NC(=O)c2ccc(NC(=O)C(C)(C)C)cc2)ccc1OC(=O)c1ccc(C)cc1	0	0	0	0
O=C(O)c1c(-c2c3ccc(=O)cc-3oc3cc(O)ccc23)cc2ccccc2c1-c1ccccc1	0	-	42.2	-
CN(C(=O)c1ccncc1)c1ccccc1	0	0	0	0
COc1cc(-c2ccc3c(=O)c4ccccc4n(C)c3c2)cc(OC)c1OC	-	0	-	0
Cc1cccc2cc(C(c3nnnn3Cc3ccccc3)N3CCc4ccccc43)c(=O)[nH]c12 (stereo unspecified)	95.3	-	0	-
CN(CCO)C(=O)C(c1ccccc1)c1ccccc1	0	0	0	0
Cc1ccc(S(=O)(=O)C/N=C(/NC(=S)N(c2ccccc2)c2ccccc2)c2ccccc2)cc1	61	0	0	0
COc1cc2c(cc1/C=C1\C(C)=C(C#N)c3nc(N)c(C#N)c(C)c31)OCO2	0	-	0	-
Nc1ncnc2c1ncn2[C@@H]1O[C@H](C(=O)NC2CC2)[C@H](O)C1O (stereo partly specified)	0	-	0	-
Nc1nc(-c2ccc3ccccc3c2)cc(-c2cc(-c3ccc4ccccc4c3)nc(N)n2)n1	0	-	51	-
O=C1C2[C@@H](c3ccccc3)N[C@@H](c3ccccc3)C1[C@@H](c1ccccc1)N[C@H]2c1ccccc1	0	-	47.4	-
C[N+](C)(C)CCN(Cc1cccs1)c1ccccn1	0	-	55.2	-
CCOC(=O)C1CCCN(C(=O)Cn2sc3nc(C)cc(C)c3c2=O)C1 (stereo unspecified)	0	0	114.6	0
O=C(Nc1ccccc1N1CCCCC1)c1ncoc1-c1cccs1	66	-	-	-
Cc1ccc(S(=O)(=O)Cn2nnnc2C(c2ccccc2)N2CCN(c3ccccc3)CC2)cc1 (stereo unspecified)	0	0	0	0
CCOc1ccc2[nH]c(=O)c(CN(CCO)Cc3nnnn3C3CCCCC3)cc2c1	0	-	0	-
CCCOc1ccccc1C1NC(=O)NC(C)=C1C(=O)OCc1ccccc1 (stereo unspecified)	64.2	0	0	0
SMILES	EP2 modulator	CHT block	EP2 antag	CHT allo act
CC1Oc2ccccc2N(CC(=O)c2ccccc2)C1=O (stereo unspecified)	0	0	0	0
Fc1ccccc1C1c2[nH]c3ccccc3c2CCN1Cc1ccoc1 (stereo unspecified)	64	0	0	0
O=S(=O)(O)c1ccc2cc(N=Nc3cc(S(=O)(=O)O)c4cccnc4c3O)ccc2c1	0	-	52	-
O=[N+]([O-])c1cccc2c1ccc1ncccc12	-	0	-	0
COc1ccc(C2(O)CCN(CC(O)c3ccc(C)cc3)CC2)cc1 (stereo unspecified)	0	-	0	-
COCCn1c(SCC#N)nnc1-c1ccc(OC)cc1	0	0	123.1	0
Cc1ccc(C)c2[nH]c(=O)c(CN(Cc3ccco3)Cc3nnnn3C3CCCCC3)cc12	72	-	0	-
CN1CCc2ccccc2[C@H]1Cc1ccccc1NC(=O)c1sc2ccccc2c1Cl	0	-	42	-
Cc1cc(N2CCN(c3nc(-c4ccc([N+](=O)[O-])cc4)cs3)CC2)c2ccccc2n1	0	0	0	0
Cc1ccnc(SCC(=O)N2N=CCC2c2ccccc2)n1 (stereo unspecified)	0	-	0	-
COc1ccc(NC(=O)C(=O)N2N=C3CCCCC3C2(O)C(F)(F)F)cc1 (stereo unspecified)	61.1	0	0	0
CC(C)(C)NC(=O)C1CCN(C(=O)c2ccc(Cl)cc2Cl)CC1	0	-	0	-
Cc1ccc2cc(CN(Cc3ccco3)Cc3nnnn3C3CCCCC3)c(=O)[nH]c2c1C	70	-	0	-
C=CCN(CC=C)Cc1c(O)ccc2c1oc(=O)c1ccccc12	-	0	41	0
Cc1noc(C)c1CCNS(=O)(=O)c1ccc(N2CCCC2=O)cc1	0	-	0	-
Cc1ccc(C2(C(=O)NCCc3nc(-c4ccncc4)n[nH]3)CCCCC2)cc1	0	-	0	-
Nc1c(C(=O)c2ccc(Cl)cc2)sc2c1c(=O)[nH]c(=O)n2-c1ccccc1	0	0	0	0
COc1cc(OC)c(OC)cc1CN[C@@H]1CCC(=O)N[C@H]1c1cc(F)cc(F)c1	0	-	0	-
NS(=O)(=O)c1ccc(N=Nc2ccc(O)c(C(=O)O)c2)cc1	0	-	0	-
CCc1cc(=O)[nH]c(NC2CCN(CC(=O)Nc3ccc4c(c3)OCO4)CC2)n1	0	-	-	-
COC(=O)Nc1nn(-c2ccc(OC)cc2)c(=O)c(C#N)c1C	0	0	0	0
C[C@H]1COc2c(N3CCN(C)CC3)c(F)cc3c(=O)c(C(=O)O)cn1c23	0	0	0	8.9
Cc1ccc(CN(CCCn2ccnc2)Cc2cccc3ncccc23)o1	0	-	0	-
O=C(C1CCN(S(=O)(=O)c2ccc(-n3cnnn3)cc2)CC1)N1CCCC1	0	-	0	-
CC(/C=N/NC(=O)Cn1nnc(N)n1)=C\c1ccc(C(C)C)cc1	89.2	0	0	0
SMILES	EP2 modulator	CHT block	EP2 antag	CHT allo act
CC(C)c1nc2ccccc2c2nnc(SCC(=O)Nc3nc4c(s3)CCCC4)n12	64	-	0	-
CC1CCC(C(=O)c2c(O)c3ccccc3oc2=O)CC1 (stereo unspecified)	0	-11	0	0
CC(C)(C)NC(=O)NC(=O)CN1CCN(c2ccccc2)CC1	0	0	0	0
COc1ccc(CN2CCC(CNC(=O)C3CCN(c4ncccn4)CC3)CC2)cc1	0	-	0	-
N#C/C(=C\c1ccc(F)cc1)c1nc(-c2ccco2)cs1	61	0	0	0
CN1CCc2cccc3c2C1Cc1ccc(O)c(O)c1-3 (stereo unspecified)	0	0	60.0	0
Cc1cc2n(n1)C(c1ccccc1)Nc1ccccc1-2 (stereo unspecified)	64.5!	0	0	0
Cc1nnc2nc(-c3ccccc3)nc(-c3ccccc3)n12	82	0	0	0
Cc1nn2c(NCCN3CCOCC3)c3c(nc2c1-c1cccs1)CCC3	0	-	-	-
